Shown is part of a subset that was picked to be rich in hits.
STK33 kin inh: STK33 kinase inhibitors, primary screen, biochemical, luminescence, ADP-Glo, MBP substrate. inhibition, % at 12.5 µM. hit rate 0.44% among 27,000. AID 2322, 2010; in the data active = inhibition above about 20%
ID4 binder: binders of human ID4 protein, primary screen, biochemical, small molecule microarray, single point; DNA-binding protein inhibitor ID-4 (Homo sapiens), P47928; Flag-ID4 binding, fluorescence F/B; calls only; hit rate 1.2% among 31,000; AID 624137, 2012; call rule not given here;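 note: a binder raises fluorescence above local background on the spot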
Target sequence (P47928 whole entry, looked up): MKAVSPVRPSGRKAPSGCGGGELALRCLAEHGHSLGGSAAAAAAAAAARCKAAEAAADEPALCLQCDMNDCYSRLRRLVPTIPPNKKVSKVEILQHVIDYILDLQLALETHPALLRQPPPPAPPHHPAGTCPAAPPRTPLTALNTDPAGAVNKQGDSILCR
* marks the source's active call; other numbers are inactive results; i = inactive; · = no result given; + = active, no number.

SMILES | STK33 kin inh | ID4 binder
C[C@@H]1CN([C@@H](C)CO)C(=O)c2cc(NC(=O)c3ccncc3)ccc2O[C@@H](C)CCCCO[C@H]1CN(C)C(=O)Cc1ccccc1 | · | +
C[C@@H]1CN([C@@H](C)CO)C(=O)c2cc(NC(=O)c3ccncc3)ccc2O[C@@H](C)CCCCO[C@@H]1CN(C)C(=O)Nc1cccc2ccccc12 | · | i
O=C(O)CNc1ncnc2oc(-c3ccccc3)c(-c3ccccc3)c12 | 43* | i
CCOC(=O)c1c(NC(=O)Cn2cnc3sc(C)c(C)c3c2=O)sc(C)c1C | -6 | i
CNC[C@@H]1Oc2cc(C#Cc3cccnc3)ccc2S(=O)(=O)N([C@@H](C)CO)C[C@H]1C | · | +
O=C(NCc1nc(-c2ccccc2)no1)c1ccc2ccccc2c1 | 7 | i
CC(=O)NCCCN(CCCCN(CCCNC(=O)/C=C/c1ccc(O)cc1)C(C)=O)C(=O)/C=C/c1ccc(O)cc1 | 40* | i
C[C@@H]1CC(=O)c2c(ccc3c2C(=O)c2cccc(O)c2C3=O)C1 | 9 | i
C[C@@H]1CCCCO[C@H](CN(C)S(=O)(=O)c2cccs2)[C@@H](C)CN([C@H](C)CO)C(=O)c2cc(NC(=O)CCC(F)(F)F)ccc2O1 | -4 | ·
CCCCc1c(-c2ccc(O)cc2)[nH]c2nccnc12 | 57* | i
COc1ccc(NC(=O)CSc2nc3c(c(C(F)(F)F)c2C#N)CCC3)c(OC)c1 | 6 | i
CNC[C@@H]1Oc2c(NC(=O)c3ccc(-c4nccs4)cc3)cccc2C(=O)N([C@H](C)CO)C[C@@H]1C | · | i
CNC[C@H]1Oc2ccc(NS(C)(=O)=O)cc2C(=O)N([C@H](C)CO)C[C@@H]1C | · | +
CCOCCCNc1nc2c([nH]1)c(=O)n(C)c(=O)n2C | -3 | i
CN(C)CCCCCCNC(=O)[C@H]1C[C@H]2C(=O)N3CCC[C@H]3C(=O)N2[C@H]1c1cccc(OCCO)c1 | -3 | +
CN1C(=O)C2C(C1=O)C1C=C(CCCO)C2C(c2ccc(CN3CCCC3)cc2)N1Cc1sc2ccccc2c1Cl (configuration not stated) | 0 | i
NCCNS(=O)(=O)c1cccc2c(Cl)cccc12 | 5 | i
CC(C)NC(=O)N(C)C[C@H]1OCCCC[C@@H](C)Oc2ccc(NC(=O)Nc3ccc(C(F)(F)F)cc3)cc2C(=O)N([C@@H](C)CO)C[C@H]1C | · | i
O=C(/C=C/c1ccc(O)cc1)OC[C@H]1O[C@@H](Oc2cc(O)c3c(c2)OC(c2ccc(O)cc2)CC3=O)[C@H](O)[C@@H](OC(=O)/C=C/c2ccc(O)cc2)[C@@H]1O (some centres not stated) | -1 | i
COc1ccc([Si](C)(C)[C@@H]2[C@@H](CCn3cc(CCO)nn3)O[C@]3(C(=O)N(Cc4ccc(N5CCOC5=O)cc4)c4ccccc43)[C@H]2C)cc1 | 24* | i
C[C@H]1CN([C@@H](C)CO)C(=O)c2cccc(NC(=O)Nc3cccc4ccccc34)c2O[C@H]1CN(C)S(=O)(=O)c1cn(C)cn1 | · | i
COc1ccc(OC)c(S(=O)(=O)N2CCC(C(=O)Nc3cccc(F)c3)CC2)c1 | 9 | i
CN(Cc1ccccc1)CC1CC(c2ccccc2)OC(c2ccc(NC(=O)CCCCCCC(=O)O)cc2)O1 (configuration not stated) | · | +
Cc1cc(=O)n2c3ccccc3n(CC(O)Cn3ccnc3)c2c1C#N (configuration not stated) | -5 | i
Cc1ccc(-c2nn(C)c(=O)c3ccccc23)cc1S(=O)(=O)N1CCN(CCO)CC1 | -2 | +
SMILES | STK33 kin inh | ID4 binder
CC(C)NC(=O)N(C)C[C@@H]1OCCCC[C@@H](C)Oc2ccc(NC(=O)Nc3ccc(C(F)(F)F)cc3)cc2C(=O)N([C@@H](C)CO)C[C@@H]1C | · | +
OC(COc1ccc2ccccc2c1Br)Cn1cnc(-c2ccccc2)c1 (configuration not stated) | 1 | i
C[C@H](CO)N1C[C@H](C)[C@@H](CN(C)C(=O)Nc2ccccc2)Oc2ccc(NC(=O)Cc3ccccc3)cc2CC1=O | · | i
COC(=O)CCCCCCC(=O)Nc1ccc(C=O)cc1 | · | i
COc1ccc(C)cc1NC(=O)CSc1nc2ccccc2c(=O)n1-c1ccc(Cl)cc1 | 1 | i
CNC[C@H]1Oc2ccc(NC(=O)Nc3ccc4c(c3)OCO4)cc2CC(=O)N([C@@H](C)CO)C[C@H]1C | -1 | i
CCCC#Cc1cnc2c(c1)C(=O)N([C@H](C)CO)C[C@H](C)[C@H](CN(C)Cc1ccncc1)O2 | · | i
CNC[C@H]1Oc2ccc(NS(=O)(=O)c3cccs3)cc2CC(=O)N([C@H](C)CO)C[C@@H]1C | · | +
O=C(c1cc2cc(Br)ccc2oc1=O)N1CCN(CCN2C(=O)c3cccc4cccc(c34)C2=O)CC1 | 8 | i
Cc1ccccc1NC(=O)COc1ccc(-c2nc3sc4c(c3c(=O)[nH]2)CCCC4)cc1 | 1 | i
CC(NC(=O)/C=C/C(=O)O)C(=O)NC(C(=O)NC(Cc1c[nH]c2ccccc12)C(=O)O)C(C)c1c[nH]c2ccccc12 (configuration not stated) | 150* | i
CN(C)c1ccc(C(=C2C=CC(=[N+](C)C)C=C2)c2ccc(N(C)C)cc2)cc1 | 76* | ·
[O-][NH2+]c1ccc(O)c2ncccc12 | · | i
COC(=O)c1cccc(O)c1C(=O)c1c(O)cc(C)cc1O | -10 | i
COc1ccc(NC(=O)CSc2nc3c(cc2C#N)CCCCC3)cc1OC | 1 | i
O=C1N[C@@H](Cc2ccccc2)C(=O)N2[C@@H]1C[C@@H](C(=O)NCc1ccc(F)cc1)[C@H]2c1ccc(O)cc1 | -9 | +
C[C@@H]1CN([C@H](C)CO)C(=O)Cc2cc(NC(=O)Nc3cccc4ccccc34)ccc2O[C@H]1CN(C)S(=O)(=O)c1cn(C)cn1 | -1 | ·
NCCNc1ccc([N+](=O)[O-])c(NCCO)c1 | -3 | +
O=C(NCC[C@@H]1CC[C@H](NC(=O)C2CCCCC2)[C@@H](CO)O1)c1cc(Cl)cc(Cl)c1 | · | i
CN(C)CCCN1C(=O)C(=O)C(C(=O)c2ccco2)C1c1ccc([N+](=O)[O-])cc1 (configuration not stated) | 1 | i
COC(=O)c1cn(CC(N)=O)c2ccccc12 | 0 | i
C[C@@H]1CN([C@H](C)CO)C(=O)Cc2cc(NS(=O)(=O)c3cccs3)ccc2O[C@@H]1CN(C)C(=O)NC1CCCCC1 | 1 | ·
O=C(CN1C(=O)C2C3C=CC(C4CC34)C2C1=O)Nc1ccc(Oc2ccc(Br)cc2)cc1 (configuration not stated) | 1 | i
O=C(/C=C/c1ccc(O)cc1)NCCc1ccc(O)cc1 | 3 | ·
CNC[C@H]1Oc2cc(Br)ccc2S(=O)(=O)N([C@H](C)CO)C[C@H]1C | · | +
SMILES | STK33 kin inh | ID4 binder
O=C(/C=C/c1ccccc1)CC(=O)/C=C/c1ccccc1 | 0 | ·
O=C1N=C(c2cccc(O)c2)c2ccccc2Nc2ccccc21 | 10 | ·
COC(=O)c1ccc(C(=O)OC)c(NC(=O)CSc2nc(C)cc(C)n2)c1 | 1 | i
O=[N+]([O-])c1ccc(O)c(C(c2c[nH]c3ccccc23)c2c[nH]c3ccccc23)c1 | -3 | i
CNC[C@@H]1Oc2cc(Br)ccc2S(=O)(=O)N([C@H](C)CO)C[C@H]1C | · | i
COc1cccc2oc(-c3ccccc3)cc(=O)c12 | 1 | i
C[C@@H]1CN([C@H](C)CO)C(=O)Cc2cc(NS(C)(=O)=O)ccc2O[C@@H]1CN(C)S(=O)(=O)c1cn(C)cn1 | -2 | i
O=C1c2ccc(O)cc2C(=O)c2ccc(O)cc21 | 34* | i
Cc1ccc(NC(=O)C2CC(=O)n3cnnc3N2)cc1 (configuration not stated) | 1 | i
CN1CCN(S(=O)(=O)c2ccc(Sc3nc4ccccc4[nH]3)c3nsnc23)CC1 | -2 | +
O=C1c2cccc(O)c2C(=O)c2c(O)cccc21 | 27* | i
COC(=O)c1cc(O)c(C(=O)c2c(O)cccc2C(=O)O)c(O)c1 | 94* | i
